Compounds with a hit are over-represented: about 4.1% of the library has one in this group of screens.
DAX1 inh-1 – DAX1 (NR0B1) inhibitors, primary screen, cell-based, HEK293, Gal4-DAX1, luciferase luminescence; Nuclear receptor subfamily 0 group B member 1 (Homo sapiens), P51843; HEK293 Gal4-DAX1 luciferase reporter; inhibition, % at 6.75 µM; 0.99% of 340,000 active;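 active = inhibition above the mean over all tested compounds plus 3 SD, cut at about 4.2% in these data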;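 also: 0% = DAX1-transfected cells with DMSO and 100% = empty-vector control cells with DMSO; inhibition shows as a rise in luminescence from relieved DAX1 repression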
Target sequence (P51843 207-470 limits assumed): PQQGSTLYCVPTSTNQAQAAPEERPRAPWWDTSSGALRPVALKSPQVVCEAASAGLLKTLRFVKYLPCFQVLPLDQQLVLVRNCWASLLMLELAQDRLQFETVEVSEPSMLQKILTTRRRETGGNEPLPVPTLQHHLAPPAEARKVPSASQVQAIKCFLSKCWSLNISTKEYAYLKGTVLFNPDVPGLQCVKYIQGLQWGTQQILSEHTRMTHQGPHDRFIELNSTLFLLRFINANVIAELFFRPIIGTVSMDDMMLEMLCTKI
DAX1 inh-2 – DAX1 (NR0B1) inhibitors on StAR promoter, primary screen, cell-based, luminescence, SF-1 (NR5A1), full-length DAX-1; HEK293T StAR-luciferase reporter, SF-1/DAX-1 repression relief; inhibition, % at 6.8 µM; 1.1% of 370,000 active; AID 652010, 2013;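 active = inhibition above the mean over all tested compounds plus 3 SD, cut at about 3.6% in these data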;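 also: 0% = DAX-1 cells with DMSO and 100% = cells lacking DAX-1 with DMSO; higher inhibition means more luminescence from relief of DAX-1 repression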
ssDAF12 agonist – S. stercoralis DAF-12 nuclear receptor activators, primary screen, cell-based, luminescence, HEK293, GRIP1 co-expression, lit1-tk-luc; Nuclear hormone receptor DAF-12 (Strongyloides stercoralis); HEK293 ssDAF-12/GRIP1 lit1-tk-luc reporter; % of 3 µM dafachronic acid response; activation, % at 6.8 µM; 1% of 370,000 active; AID 652126, 2013;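 active = activation above the mean over all tested compounds plus 3 SD, cut at about 0.9% in these data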;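 also: 0% = DMSO-only wells and 100% = 3 µM delta7-dafachronic acid wells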
hgDAF12 agonist – H. glycines DAF-12 receptor agonists, primary screen, cell-based, luminescence, HEK293, GAL4 fusion, UAS-luciferase; activation, % at 6.8 µM; HEK293 GAL4-hgDAF12 UAS-luciferase reporter, agonist luminescence; normalized to butyrate control; 1.8% of 370,000 active;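 active = activation above a cutoff set at the mean of all screened compounds plus 3 SD, cut at about 10% in these data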;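 also: 0% = DMSO wells and 100% = sodium butyrate wells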
hcDAF12 agonist – H. contortus DAF-12 nuclear receptor activators, primary screen, cell-based, luminescence, HEK293, lit1-tk-luc reporter. AID 652067, 2013. activation, % at 6.8 µM. 1.4% of 370,000 active. HEK293 hcDAF-12 lit1-tk-luc reporter; 0% DMSO, 100% Δ7-dafachronic acid;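 active = activation above the mean of all tested compounds plus 3 SD, cut at about 5.5% in these data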;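 also: 100% = response to 3 µM Δ7-dafachronic acid high control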
* hit, by the source's call.

For CC1CCCCC1C(=O)N1CCC(Oc2cccnc2)CC1 (centres undefined) the results were DAX1 inh-2 0, ssDAF12 agonist -1, hgDAF12 agonist -1 and hcDAF12 agonist -1.
For O=C(O)CC(NC(=O)Cc1ccc([N+](=O)[O-])cc1)c1ccc2c(c1)OCO2 (centres undefined) the results were DAX1 inh-1 4.4*, DAX1 inh-2 0, ssDAF12 agonist 0, hgDAF12 agonist -1 and hcDAF12 agonist -1.
Screening O=C(O)C1=C[C@@H](c2ccc3c(c2)OCO3)C[C@@H](OCc2ccc(CO)cc2)O1 returned DAX1 inh-1 2, DAX1 inh-2 0, ssDAF12 agonist -1, hgDAF12 agonist 0 and hcDAF12 agonist 0.
N#Cc1cccc(S(=O)(=O)NCC(=O)NCc2ccc3c(c2)OCO3)c1 was read as DAX1 inh-1 2, DAX1 inh-2 1, ssDAF12 agonist -1, hgDAF12 agonist -1 and hcDAF12 agonist 1.
`O=C(O)c1ccccc1-c1ccccc1C(=O)Nc1ccc2c(c1)CCC2` gave DAX1 inh-1 0, DAX1 inh-2 0, ssDAF12 agonist -1, hgDAF12 agonist 1 and hcDAF12 agonist -1.
COc1ccc(OC)c(Cc2nnc(CCC(=O)N3CCCCC3)o2)c1 was read as DAX1 inh-1 1, DAX1 inh-2 1, ssDAF12 agonist 0, hgDAF12 agonist 3 and hcDAF12 agonist -1.
COc1ccc(-c2nnc(SCc3csc(N)n3)n2C)cc1 was read as DAX1 inh-1 1, DAX1 inh-2 -1, ssDAF12 agonist -1, hgDAF12 agonist -1 and hcDAF12 agonist 0.
For CCOc1ccc(N(CC(=O)NC(C)(C)C)S(=O)(=O)c2c(C)noc2C)cc1 the results were DAX1 inh-1 6.8*, DAX1 inh-2 0, ssDAF12 agonist -1, hgDAF12 agonist 1 and hcDAF12 agonist 0.
C[C@]12Cc3ccccc3C1CC1=N[C@@H](c3ccc(C(F)(F)F)cc3)O[C@@]13C[C@@H]2C(=O)N3Cc1ccncc1 (some centres undefined) was read as DAX1 inh-2 0, ssDAF12 agonist -1, hgDAF12 agonist 1 and hcDAF12 agonist -1.
For COc1ccccc1NC(=S)N1CCC(C(=O)c2ccc(F)cc2)CC1 the results were DAX1 inh-1 5.6*, DAX1 inh-2 0, ssDAF12 agonist -1, hgDAF12 agonist 0 and hcDAF12 agonist 0.
Screening COCCCNC(=O)CC1C[C@H](C(=O)N2CCCCC2)[C@@]2(C)c3[nH]c4ccc(OC)cc4c3CCN2C1=O (some centres undefined) returned DAX1 inh-1 -1, DAX1 inh-2 0, ssDAF12 agonist -1, hgDAF12 agonist 1 and hcDAF12 agonist -1.
Screening CC(C)=CCC[C@H](C)C[C@@H]1Cc2[nH][nH]c(=O)c2[C@@H](c2ccc(F)cc2)O1 returned DAX1 inh-2 -1, ssDAF12 agonist -2, hgDAF12 agonist 1 and hcDAF12 agonist -2.
Screening COc1ccc2c(c1)O/C(=C\c1sccc1C)C2=O returned DAX1 inh-1 0, DAX1 inh-2 0, ssDAF12 agonist -1, hgDAF12 agonist 11* and hcDAF12 agonist 2.
Screening CN1CCN(CCCNC(=O)c2ccc(CS(=O)(=O)c3ccc(Br)cc3)o2)CC1 returned DAX1 inh-1 4.3*, DAX1 inh-2 -1, ssDAF12 agonist -1, hgDAF12 agonist 1 and hcDAF12 agonist -3.
For Nc1ccc(S(=O)(=O)N2CCCC2)cc1 the results were DAX1 inh-1 6.0*, DAX1 inh-2 1, ssDAF12 agonist -2, hgDAF12 agonist 1 and hcDAF12 agonist 1.
`COc1ccc(Nc2oc(-c3ccc(Cl)cc3)nc2C#N)cc1` gave DAX1 inh-1 1, DAX1 inh-2 0, ssDAF12 agonist 0, hgDAF12 agonist 11* and hcDAF12 agonist 3.
`CCOC(=O)N1CCN(C(=O)c2cc3c(s2)-c2c(C)cccc2OC3)CC1` gave DAX1 inh-1 1, DAX1 inh-2 0, ssDAF12 agonist -1, hgDAF12 agonist -2 and hcDAF12 agonist -1.
For O=C(NNC(=S)Nc1ccc(F)cc1)c1cccc([N+](=O)[O-])c1 the results were DAX1 inh-1 1, DAX1 inh-2 0, ssDAF12 agonist 1.8*, hgDAF12 agonist 1 and hcDAF12 agonist 1.

Screens from PubChem BioAssay.
